According to PubChem BioAssay (Tox21):
Records with an inconclusive call do not appear. Calls of active or inactive are those of the source. Unless noted, calls come from the whole dose curve; as a rule, active = well fitted curve in the direction sought with a large enough effect in the repeat runs; inconclusive = weak or mixed curves; inactive = no such curve, though single readings can be large; an effect the other way counts as inactive or inconclusive.

Experiments:
[1] = qHTS assay to identify small molecule agonists of the estrogen receptor alpha (ER-alpha) signaling pathway in the presence of an antagonist - cell viability counter screen (AID 1259386);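 note: cells exposed to compounds for 22 h at 37 °C before the viability read; nearly all actives have a fitted effect of over 30% in size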; note: potency is the fitted concentration of half-maximal effect
Procedure, shortened: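 Cells are starved of estrogens for 5 days in charcoal-stripped serum, seeded for 24hr and co-treated with ICI-182,780 (10.0nM final) and test compounds. After 22hr at 37C, viability is read as CellTiter-Fluor fluorescence.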

[2] = qHTS assay to identify small molecule agonists of the progesterone receptor (PR) signaling pathway - cell viability counter screen (AID 1346799; calls by dose curve; note: nearly all actives have a fitted effect of over 45% in size; note: potency is the fitted concentration of half-maximal effect)
Procedure, shortened: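 HEK293T PR-UAS-bla, 3,000 cells/well, 2% charcoal-stripped FBS; 6 h settle, compound 16 h at 37C/5% CO2; LiveBLAzer 2 h RT, then CellTiter-Glo 30 min RT, luminescence read.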

[3] = qHTS assay to identify small molecule antagonists of the TGF-beta/Smad signaling pathway - cell viability counter screen (AID 1346824); note: nearly all actives have a fitted effect of over 50% in size; note: potency is the fitted concentration of half-maximal effect
Procedure, shortened: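 SBE-bla HEK 293T cells, incubated overnight, then compound plus 0.25 ng/mL TGF-beta1 (stock added) for 5 hr at 37 C. Viability was read in the same wells by CellTiter-Glo luminescence after 30 min at room temperature.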

[4] = qHTS assay to identify small molecule agonists of the TGF-beta/Smad signaling pathway - cell viability counter screen (AID 1346829); note: nearly all actives have a fitted effect of over 45% in size; note: potency is the fitted concentration of half-maximal effect
Procedure, shortened: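 Luminescence from CellTiter-Glo, read after a 30 min room-temperature incubation, gives cell viability of SBE-bla HEK 293T cells treated 5 hr with compounds at 37 C.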

[5] = qHTS assay to identify small molecule agonists of the TGF-beta/Smad signaling pathway (AID 1346859; active = well fitted activation curve with a large enough effect in the signal ratio in the repeat runs, not every such curve was filed as active; the % refers to the signal ratio; note: series mostly up to about 77 µM)
Procedure, shortened: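 Read-out: fluorescence at 460 and 530 nm (405 nm excitation) after a 2 hr room-temperature incubation with beta-lactamase FRET substrate. SBE-bla HEK 293T cells had been treated with test compounds for 5 hr at 37 C.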

[6] = target: Thyrotropin-releasing hormone receptor (Homo sapiens) (UniProt P34981); test: qHTS assay to identify small molecule antagonists of the thyrotropin-releasing hormone receptor (TRHR) signaling pathway (AID 1346877; active = well fitted inhibition curve with a large enough effect in the repeat runs, not every such curve was filed as active; note: series mostly up to about 51 µM)
Procedure, shortened: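 Cells (TRHR-HEK293) are plated and kept 18 h at 37 °C/5% CO2. A calcium-sensitive dye is added for 2 h, compound follows for 5 min at room temperature, and TRH is then given at 1 nM final.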

[7] = target: Thyrotropin-releasing hormone receptor (Homo sapiens) (UniProt P34981); test: qHTS assay to identify small molecule agonists of the thyrotropin-releasing hormone receptor (TRHR) signaling pathway (AID 1346891; calls by dose curve;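 note: HEK293 cells expressing TRHR with calcium dye readout; series mostly up to about 58 µM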)
Procedure, shortened: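 HEK293/TRHR cells, 1500 per well, 18 h 37 °C; Ca dye 2 h 37 °C; pin-tool compound addition (agonist mode); kinetic fluorescence 3 min, 1 s reads; 15 concentrations, triplicate.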

[8] = target: Progesterone receptor (Homo sapiens) (UniProt P06401); test: qHTS assay to identify small molecule agonists of the progesterone receptor (PR) signaling pathway (AID 1346784; calls by dose curve; note: nearly all actives have a fitted effect of over 30% in size)
Procedure, shortened: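 HEK 293T PR-UAS-bla reporter cells, 2% charcoal-stripped FBS; 6 hr settle at 37C/5% CO2, compound (DMSO) 16 hr, LiveBLAzer B/G FRET substrate 2 hr RT, fluorescence intensity read.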

[9] = qHTS assay to identify small molecule antagonists of the progesterone receptor (PR) signaling pathway - cell viability counter screen (AID 1346798); note: nearly all actives have a fitted effect of over 50% in size; note: potency is the fitted concentration of half-maximal effect
Procedure, shortened: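 Luminescence readout (CellTiter-Glo, 30 min, RT) of viability in PR-UAS-bla HEK293T cells exposed to compound and R5020 agonist for 16 hr at 37C, 5% CO2; run in the same wells as the beta-lactamase reporter read.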

[10] = target: Progesterone receptor (Homo sapiens) (UniProt P06401); test: qHTS assay to identify small molecule antagonists of the progesterone receptor (PR) signaling pathway (AID 1346795; active = well fitted inhibition curve with a large enough effect in the signal ratio in the repeat runs, not every such curve was filed as active; the % refers to the signal ratio; note: potency is the fitted concentration of half-maximal effect)
Procedure, shortened: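 Beta-lactamase reporter, HEK293T PR-UAS-bla line; 2% charcoal-stripped FBS; 6 hr pre-incubation, 37C/5% CO2. Compound + R5020 1 nM final, 16 hr. LiveBLAzer B/G FRET substrate, 2 hr RT; fluorescence intensity read.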

Measured: Potency

Chain of Thyrotropin-releasing hormone receptor (Homo sapiens) (P34981 whole entry, looked up): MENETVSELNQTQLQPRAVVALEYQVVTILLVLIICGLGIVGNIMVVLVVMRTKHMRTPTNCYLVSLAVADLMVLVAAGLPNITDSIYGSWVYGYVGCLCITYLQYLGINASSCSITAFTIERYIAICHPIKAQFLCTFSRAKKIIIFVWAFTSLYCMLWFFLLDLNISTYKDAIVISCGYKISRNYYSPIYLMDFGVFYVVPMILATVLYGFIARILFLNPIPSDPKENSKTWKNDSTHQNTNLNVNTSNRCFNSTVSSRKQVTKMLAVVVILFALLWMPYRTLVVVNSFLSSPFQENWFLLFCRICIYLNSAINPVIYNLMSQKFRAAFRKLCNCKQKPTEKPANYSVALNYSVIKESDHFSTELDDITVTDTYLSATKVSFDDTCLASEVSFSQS
Chain of Progesterone receptor (Homo sapiens) (P06401 whole entry, looked up): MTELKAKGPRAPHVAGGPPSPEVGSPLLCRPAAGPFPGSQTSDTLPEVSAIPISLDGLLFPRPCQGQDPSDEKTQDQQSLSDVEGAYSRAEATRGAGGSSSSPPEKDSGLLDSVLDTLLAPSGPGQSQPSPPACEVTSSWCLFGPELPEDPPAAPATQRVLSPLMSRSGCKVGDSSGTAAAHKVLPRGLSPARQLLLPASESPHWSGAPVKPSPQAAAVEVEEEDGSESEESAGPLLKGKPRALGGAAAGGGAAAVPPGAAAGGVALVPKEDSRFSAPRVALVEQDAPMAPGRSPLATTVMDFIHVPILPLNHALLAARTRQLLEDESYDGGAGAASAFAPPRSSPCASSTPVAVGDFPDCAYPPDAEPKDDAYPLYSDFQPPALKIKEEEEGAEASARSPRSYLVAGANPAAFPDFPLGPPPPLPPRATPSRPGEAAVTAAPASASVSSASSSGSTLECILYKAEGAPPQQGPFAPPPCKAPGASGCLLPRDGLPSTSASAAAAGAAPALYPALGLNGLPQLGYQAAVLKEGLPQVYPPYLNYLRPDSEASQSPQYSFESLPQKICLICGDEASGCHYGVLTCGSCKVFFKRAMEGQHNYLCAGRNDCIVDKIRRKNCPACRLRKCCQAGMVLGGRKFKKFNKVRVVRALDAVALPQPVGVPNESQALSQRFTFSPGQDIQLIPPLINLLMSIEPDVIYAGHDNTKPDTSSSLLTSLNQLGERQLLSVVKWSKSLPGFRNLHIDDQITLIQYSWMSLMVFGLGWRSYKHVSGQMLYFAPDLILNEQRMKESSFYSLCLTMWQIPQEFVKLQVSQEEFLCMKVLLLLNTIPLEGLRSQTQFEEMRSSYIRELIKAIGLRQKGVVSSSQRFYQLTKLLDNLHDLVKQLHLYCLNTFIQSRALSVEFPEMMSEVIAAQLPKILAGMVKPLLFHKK

CN(C/C=C/C#CC(C)(C)C)Cc1cccc2ccccc12
active: [2] 13.3 µM
inactive: [1] | [3] | [4] | [5] | [6] | [7]

CC(C)(C)CC(C)(C)c1ccc(O)c(Cc2ccc(Cl)cc2Cl)c1
active: [1] 29.8 µM | [3] 21.3 µM | [4] 19 µM
inactive: [6] | [7]

Cc1oc(-c2ccccc2)nc1CCC(=O)c1ccc(CC2SC(=O)NC2=O)cc1 (centres undefined)
inactive: [8] | [9] | [3] | [4] | [6] | [7]

CCCCCCCC[N+](CCCCCCCC)(CCCCCCCC)CCCCCCCC
active: [1] 12.2 µM | [3] 48.9 µM | [4] 43.6 µM
inactive: [6] | [7]

CCC1=C[C@@H]2CN(C1)Cc1c([nH]c3ccccc13)[C@@](C(=O)OC)(c1cc3c(cc1OC)N(C)[C@H]1[C@@](O)(C(=O)OC)[C@H](OC(C)=O)[C@]4(CC)C=CCN5CC[C@]31[C@@H]54)C2
inactive: [8] | [3] | [4] | [5] | [6] | [7]
active: [10] 0.944 µM

C[n+]1ccn(Cc2ccccc2)c1
inactive: [8] | [9] | [3] | [4] | [5] | [6] | [7]

Cc1ccc(-n2nc(C(C)(C)C)cc2NC(=O)Nc2ccc(OCCN3CCOCC3)c3ccccc23)cc1
inactive: [8] | [9] | [3] | [4] | [6] | [7]

CC(=O)S[C@@H]1CC2=CC(=O)CC[C@]2(C)[C@H]2CC[C@@]3(C)[C@@H](CC[C@@]34CCC(=O)O4)[C@H]12
inactive: [1] | [3] | [4] | [6] | [7]

COc1ccc(C(=O)/C(Br)=C\C(=O)O)cc1
inactive: [8] | [9] | [3] | [5] | [6] | [7]

CC(C)(C)C(=O)OCOC(=O)C1N2C(=O)CC2S(=O)(=O)C1(C)C (centres undefined)
inactive: [1] | [2] | [3] | [4] | [5] | [6] | [7]

CNc1ccc(O)cc1
active: [1] 61 µM
inactive: [6] | [7]

C/C=C1/C(=O)C[C@H]2[C@@H]3CCC4=CC(=O)CC[C@]4(C)[C@H]3CC[C@]12C
inactive: [1] | [3] | [4]

Oc1cccc(-c2c3nc(c(-c4cccc(O)c4)c4ccc([nH]4)c(-c4cccc(O)c4)c4nc(c(-c5cccc(O)c5)c5ccc2[nH]5)CC4)C=C3)c1
inactive: [3] | [4] | [5]
active: [1] 10.6 µM

O=C1c2ccccc2Cc2ccccc21
inactive: [8] | [9] | [3] | [4] | [6] | [7]

Cc1cc(O)c(C(C)(C)C)cc1Sc1cc(C(C)(C)C)c(O)cc1C
inactive: [7]
active: [1] 48.5 µM | [3] 48.9 µM | [4] 34.6 µM

CCN(Cc1cccnc1)C(=O)c1cccc(Cl)c1[C@]1(C)C(=O)N(Cc2ccc(OC)cc2OC)c2ccc(Cl)cc21
inactive: [8] | [2] | [3] | [4] | [6] | [7]
active: [10] 16.1 µM

CC(C)n1nc(-c2cc3cc(O)ccc3[nH]2)c2c(N)ncnc21
inactive: [8] | [9] | [3] | [4] | [6] | [7]

[Cl][Au]([Cl])[Cl]
inactive: [3] | [6] | [7]
active: [1] 43.3 µM

OC1(c2ccc(Cl)c(C(F)(F)F)c2)CCN(CCCC(c2ccc(F)cc2)c2ccc(F)cc2)CC1
active: [1] 33.5 µM | [2] 13.3 µM | [3] 19 µM
inactive: [6] | [7]

CCOC(=O)/C=C(C)/C=C/C=C(C)/C=C/c1c(C)cc(OC)c(C)c1C
inactive: [8] | [2] | [3] | [4]

On1ccccc1=S
active: [10] 0.539 µM | [9] 0.605 µM | [2] 0.959 µM
inactive: [3] | [4] | [5] | [6] | [7]

CCCCCCCC/C=C/CCCCCCCC1=NCCN1CCO
inactive: [3] | [4] | [6] | [7]

CCc1cc(SCc2sc(-c3ccc(C(F)(F)F)cc3)nc2CN2CCN(c3ccc(OC)cc3)CC2)ccc1OCC(=O)O
inactive: [3] | [6]
active: [10] 24.3 µM | [9] 4.86 µM | [2] 6.11 µM

CC[C@@]1(O)C(=O)OCc2c1cc1n(c2=O)Cc2c-1nc1ccccc1c2/C=N/OC(C)(C)C
inactive: [2] | [3] | [4] | [6] | [7]

CN1CCC(Nc2ncc3ncnc(Nc4ccc(F)c(Cl)c4)c3n2)CC1
inactive: [3] | [6] | [7]
active: [9] 16.8 µM | [2] 9.44 µM

O=C(NOCC1CC1)c1ccc(F)c(F)c1Nc1ccc(I)cc1Cl
inactive: [3] | [4] | [5] | [6] | [7]

CCCCCCCCCCCCCCCCCC[N+](C)(C)Cc1ccccc1
active: [9] 27.6 µM | [2] 7.77 µM | [3] 49.5 µM | [4] 49.5 µM

CC1=C(C(=O)OC(C)C)C(c2cccc([N+](=O)[O-])c2)C(C(=O)OC2CN(C(c3ccccc3)c3ccccc3)C2)=C(N)N1 (centres undefined)
inactive: [3] | [5] | [6] | [7]

Cc1cccc2c1cc1ccc3cccc4ccc2c1c34
inactive: [9] | [3] | [4] | [6] | [7]

CC[C@@]1(O)C(=O)OCc2c1cc1n(c2=O)Cc2cc3c(CN(C)C)c(O)ccc3nc2-1
inactive: [3] | [4]
